This is part of a sample that, as a whole, favours compounds with a hit. Of some 83,000 tested, about 20% had one in any assay.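 For each line, cells grew in 96-well plates with the test compound present at a single concentration for 48 hours.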 Values without a mark were called inactive. The calls were made as follows: active = growth percent below 10; inactive = the rest.
Tested on: MDA-MB-468 breast
Experiment: NCI-60 one-dose screen, 48 h (100 = growth as untreated, 0 = no growth, -100 = all killed)
Conditions: 10 µM unless noted

SMILES | growth [%]
Nc1c(C(=O)Nc2ccccn2)sc2nc3c(cc12)C(O)CCC3 (stereo not drawn) | 15
CCOC(=O)C(C(C)=O)c1nc2sc3cc(Cl)c(Cl)cc3n2c(=O)c1C#N (stereo not drawn) | 89.5
Cc1cc(=O)cc(C)n1-c1ccccc1 | 100

— PubChem BioAssay (NCI)
